The list is not random: actives were taken first. Their share in the collection is about 3.6%.
Nrf2 inh – inhibitors of Nrf2 signaling; A549 ARE-Fluc reporter, luciferase luminescence, 18-24 h; Potency, µM (highest dose often 46 µM), without a hit: top-dose activity change, negative = inhibition, usual class: inhibitors; 2.1% of 360,000 active; note: % is set by controls: 0 for no effect and ±100 for the full control effect; nearly all actives have a fitted effect of over 60% in size
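Two sequential reads on A549 ARE_Fluc cells exposed to compound for 18-24 h: a CellTiter-Fluor fluorescence read for viability, then a luciferase luminescence read for Nrf2/ARE activity.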
HepG2 tox – kills HepG2 cells in TGF-b inhibitor counter-screen; 0.76% of 410,000 active; Potency, µM (highest dose often 46.1 µM), for inactives: at the highest dose activity change, negative = cytotoxicity, most hits filed as cytotoxic; HepG2 CAGA-GFP viability, ATP luminescence, 18 h
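CellTiter-Glo luminescence gave cytotoxicity after 18 hours at 37 degrees C. The cells were HepG2 CAGA-GFP in 1% FBS DMEM, stimulated with 500 pg/mL TGF-beta after compound addition. %Activity was normalised to no-cell wells (complete cell-killing) and DMSO (no toxicity), and curves were fitted and classified.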
Nrf2 ARE act – activators of Nrf2 (ARE) signaling. AREc32 ARE-luciferase reporter (MCF7-derived line), luminescence, 24 h. Potency, µM (titrated, usually from 46.1 µM), for the others: at the highest dose activation, most hits filed as activators. 0.31% of 410,000 active; note: % of control where 0% means no effect; nearly all actives have a fitted effect of over 65% in size
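Cells of the AREc32 ARE-luciferase line are plated in OPTI-MEM containing 5% FBS and left overnight at 37 deg C. Compounds are pinned in, incubation continues 24 hr, and firefly luciferase signal is then measured.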
TGFb SMAD3 inh – TGF-b pathway inhibition. 1.2% of 410,000 active. HepG2 CAGA-GFP TGF-b/SMAD3 reporter, GFP fluorescence, 18 h; TGF-beta stimulated, 500 pg/mL final. AID 588855. Potency, µM (titrated, usually from 46.1 µM), for the others: top-dose activity, negative = inhibition, actives largely listed as inhibitors; note: % is set by controls: 0 for no effect and ±100 for the full control effect; nearly all actives have a fitted effect of over 65% in size
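Cell-based qHTS in HEPG2 carrying a CAGA-GFP Smad reporter; compounds added before 500 pg/mL final TGF-beta, 18 h incubation at 37 degrees C, GFP fluorescence quantified per cell by imaging cytometry.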
A549 tox – A549 cytotoxicity, counter-screen for Nrf2 inhibitors; A549 ARE-Fluc cells, CellTiter-Fluor viability, 18-24 h; Potency, µM (titrated, usually from 46 µM), inactives show top-dose activity change, negative = cytotoxicity, hits mostly inhibitors; 0.16% of 390,000 active; AID 504648; note: % is set by controls: 0 for no effect and ±100 for the full control effect
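A549 ARE-Fluc cells in 5% FBS OPTI-MEM, 5000 cells/well, rested 2 h then exposed to compounds in concentration-response for 18-24 h at 37 °C. Viability by CellTiter-Fluor fluorescence (Ex 405/Em 525) after 30 min; luciferase luminescence (BugLite, 15 min, RT) read afterwards.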
The depositor's hits bear a star; u = inconclusive; x = no result given; ! = not confirmed by another sample; [ ] = dose if it differs, or a comment. Calls come from the whole dose curve; as a rule, active = well fitted curve in the direction sought with a large enough effect; inconclusive = small, poorly fitted or top-dose-only effect, or another doubt; inactive = no such curve, though single readings can be large; an effect the other way counts as inactive or inconclusive. Potency is the fitted concentration of half-maximal effect.

SMILES	Nrf2 inh	HepG2 tox	Nrf2 ARE act	TGFb SMAD3 inh	A549 tox
CCc1ccc(Nc2nnc(SCC(=O)Nc3sccc3C(N)=O)s2)cc1	3%	-2%	-1%	10µM*	3%
CCOc1ccc(CCN2C(=S)N([C@@H](Cc3ccc(O)cc3)CN3CCC[C@@H]3CN3C(=S)NC[C@@H]3Cc3ccccc3)C[C@@H]2Cc2ccccc2)cc1	x	-29%	3%	-22%	x
CC(C)Nc1ccc(C(CC(N)=O)NC(=O)c2ccccc2)cc1[N+](=O)[O-] (stereo unspecified)	-11%	0%	0%	-5%	-16%
COc1cc(CNCCc2c[nH]c3ccccc23)ccc1OCc1ccccc1F	6%	13µM*	-3%	u	5%
Cc1cc(C2N=C(N)Nc3nc4ccccc4n32)c(C)n1-c1ccccc1Cl (stereo unspecified)	8%	-41%	0%	11µM*	-6%
O=C(CN1CCC(c2nc3ccccc3s2)CC1)NCc1cccs1	7.3µM*	-32%	4%	u	-2%[1.84 µM]
CN(C)CCCn1c(=O)n(Cc2ccco2)c(=O)c2c3c(sc21)CCCCC3	1%	13µM*	7%	u	-1%
COC(=O)c1cc(=O)n(-c2ccccc2)c(=Nc2ccccc2)s1	u	-60%	u	18µM*	-18%
O=c1c2cc(C(F)(F)F)ccc2sn1-c1ccccc1	x	-38%	-1%	-29%	x
COc1cc(C(=O)Oc2ccccc2/C=N/NC(=O)c2ccc(Cl)cc2)cc(OC)c1OC	u	6%	0%	7.1µM*	-3%
COc1ccccc1OCc1ccc(C(=O)Nc2ccccc2)cc1	6%	-23%	-1%	-7%	-4%
CCCN(C)CCCOc1cc2nc(N3CCCN(C)CC3)nc(NC3CCN(C)CC3)c2cc1OC	x	-1%	x	14µM*	x
COc1cc(N(C)C)ccc1C=c1c2ccccc2n2c1cc(-c1ccccc1)[n+]2C	15µM*	-61%	6%	3.5µM*	u
COc1cccc(C(=O)N2CCC(c3nc4ccccc4s3)CC2)c1	-11%	-6%	5%	u	2%
CC(C)Cc1ccc(C(C)CC2=CCC(CN(C)C)C2=O)cc1 (stereo unspecified)	8%	7.9µM*	u	u	2%
COc1cccc(-c2cccc(-c3nc(C(=O)NCc4ccc5c(c4)OCO5)cc4c3[C@H](CCO)N(S(=O)C(C)(C)C)C4)c2)c1 (stereo partly specified)	x	-60%	3%	16µM*	x
COc1ccc(Cn2c(SCc3cc(C)ccc3C)nc3cc(OC)c(OC)cc3c2=N)cc1	23µM*	10µM*	0%	-4%	18µM*
Cc1oc(-c2ccc3c(c2)OCCO3)cc1C(=O)O	9.2µM*	-57%	-1%	5%	-5%
Oc1ccc(Br)cc1C1C=C(c2ccc3c(c2)OCO3)NC(c2ccc(Br)cc2)N1 (stereo unspecified)	6%	-57%	x	u	0%
COc1ccc2nc(C(F)(F)Cl)c(C#N)c(N)c2c1	21µM*	-56%	-1%	u	-3%
Cc1ccc2cccc(OCc3ccc(Br)cc3)c2n1	1%	8%	25%	0%	-1%
CC(=O)N1c2ccc(S(=O)(=O)N3CCC(C(=O)N4CCN(c5cccc(C(F)(F)F)c5)CC4)CC3)cc2CC1C (stereo unspecified)	u	-31%	3%	u	1%
COc1ccc(COC(=O)Nc2cn(C)nc2C(F)(F)F)cc1	2%	-2%	-1%	-7%	1%
CCCCCOC(=O)CSc1nc2c(c(=O)[nH]c(=O)n2C)n1Cc1ccc(Cl)cc1	0%	6%	0%	2%	0%
CN(C(=O)COC(=O)c1nc(Cl)c(Cl)c(Cl)c1Cl)C1CCS(=O)(=O)C1 (stereo unspecified)	-24%	-28%	13µM*	-6%	u
SMILES	Nrf2 inh	HepG2 tox	Nrf2 ARE act	TGFb SMAD3 inh	A549 tox
CCCOc1ccc(Cl)cc1CN1CCOCC1	-1%	-6%	3%	3%	0%
COc1cc(OC)cc(-c2c(-c3cccs3)c3cc(-c4cnc(N)nc4)ccc3n2C)c1	21µM*	-48%	-1%	u	-7%
COc1ccc(S(=O)(=O)c2cc3cc(C(C)(C)C)cc(O)c3oc2=O)cc1	u	-41%	16µM*	u	3%
CC(=O)N1CCN(S(=O)(=O)c2cccc(C(=O)OCc3ccc(C(C)(C)C)cc3)c2)CC1	23µM*	-12%	0%	-16%	-13%
Cc1cc(=O)n(C(C)C(=O)N2CCCc3ccccc32)c2c1c(C)nn2-c1ccccc1 (stereo unspecified)	18µM*	3%	3%	-15%	u
CCCCCCn1c(=O)n2n(c1=O)[C@@H]1CN(S(=O)(=O)c3ccc(C)cc3)C[C@]1(O)[C@@H](OC(=O)NC1CC1)C2	x	3%	3%	-1%	x
Nn1c(SCC(=O)NC2CCS(=O)(=O)C2)nnc1-c1ccco1 (stereo unspecified)	23%	27%	0%	-7%	-11%
CC(=O)Nc1cccc(-c2nc(-c3ccccc3)no2)c1	x	-16%	21%	25%	1%
COc1ccc(CCNC(=O)CCS(=O)(=O)c2cccc3nsnc23)cc1OC	14%	-23%	-1%	-1%	3%
O=C(NNC(=O)c1ccc([N+](=O)[O-])cc1)c1ccc(Br)cc1	-19%	-2%	-1%	8%	3%
CCc1ccc(-n2c(=O)c3cccnc3n2CC(=O)Nc2cc(OC)ccc2OC)cc1	10%	9%	-1%	28%	6%
CC(O)CN1C(=O)C(CC(=O)Nc2ccc(Cl)cc2)SC1=Nc1ccccc1 (stereo unspecified)	u	-67%	0%	11µM*	u
CC(C)C[C@H](NC(=O)c1nc[nH]c1C(=O)N1CCN(c2ccccc2)CC1)C(=O)OCc1ccccc1	3%	-39%	4%	u	7%
c1ccc(-c2csc3ncnc(NCCN4CCOCC4)c23)cc1	15µM*	-21%	0%	-9%	-18%
Cc1cc(Cl)cc(Cl)c1OCCOc1cccc2cccnc12	-29%	-49%	3%	11µM*	2%
O=C(c1cc(-c2ccncc2)nc2ccc(Br)cc12)N1CCN(c2ccccn2)CC1	x	-33%	0%	-1%	-3%
C/C(Cn1nnc([N+](=O)[O-])n1)=N\NC(=O)c1ccc(O)cc1	-5%	-31%	0%	11µM*	-3%
COc1ccc2cc(CN(CCO)C(=O)c3ccccc3F)c(=O)[nH]c2c1	6%	13%	0%	2%	0%
CCN(c1ccccc1)S(=O)(=O)c1ccc(C(=O)Nc2nnc(C3CC3)o2)cc1	12µM*	-16%	0%	-9%	u
Cc1ccsc1-c1ccnc(-n2cccc2)n1	u	-34%	5µM*	-7%	9%
